The values below come from PubChem BioAssay (Tox21).

A short description of assay [1]: A CellTox Green Cytotoxicity Assay to monitor cytotoxicity in HepG2 cells - 16 hour (AID 1224876). Note: nearly all actives have a fitted effect of over 45% in size. The procedure, abridged:
(§1)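 Using 1536-well format, dye-containing HepG2 suspension was seeded, allowed 5 h at 37 C/5% CO2, dosed by pintool with compounds, positive and negative controls, and imaged for fluorescence across 40 h.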

Assay [2] is described as follows: qHTS RealTime-Glo MT Cell Viability Assay in HepG2 cells - 32 hour (AID 1224877). Note: nearly all actives have a fitted effect of over 55% in size. The procedure, abridged: (§2)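 HepG2 cells were seeded at 600 cells/well together with NanoLuc luciferase and a cell-permeant prosubstrate, preincubated 5 h at 37 C/5% CO2, then pin-dosed with compounds in DMSO. Nonlytic luminescence from viable cells was read at each time point.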
(Quantitative high-throughput screening tests each substance at several concentrations.)

Assay [3] in a line: A CellTox Green Cytotoxicity Assay to monitor cytotoxicity in HepG2 cells - 24 hour (AID 1224878). Note: nearly all actives have a fitted effect of over 45% in size. Note: potency is the fitted concentration of half-maximal effect. The procedure, abridged: as §1
Assay [4] in a line: A CellTox Green Cytotoxicity Assay to monitor cytotoxicity in HepG2 cells - 40 hour (AID 1224879). Note: nearly all actives have a fitted effect of over 40% in size. Note: potency is the fitted concentration of half-maximal effect. Summed up:
as §1

A short description of assay [5]: qHTS RealTime-Glo MT Cell Viability Assay in HEK293 cells - 0 hour (AID 1224880). Note: nearly all actives have a fitted effect of over 45% in size. Note: potency is the fitted concentration of half-maximal effect. Summed up:
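Viable HEK293 cells reduce a cell-permeant prosubstrate; the product diffuses out and is consumed by NanoLuc in the medium to give light. Compounds went in after a 5 h incubation and plates were read over the treatment course.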

The nature of assay [6]: A CellTox Green Cytotoxicity Assay to monitor cytotoxicity in HEK293 cells - 32 hour (AID 1224881). Note: nearly all actives have a fitted effect of over 40% in size. Summed up:
(§3)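 Fluorescence intensity, read at 0, 8, 16, 24, 32 and 40 h of compound treatment, reflected dye binding to DNA of dead HEK293 cells; compounds (23 nL, DMSO) were added 5 h after plating cells with reagent.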

A short description of assay [7]: A CellTox Green Cytotoxicity Assay to monitor cytotoxicity in HepG2 cells - 0 hour (AID 1224882). Note: nearly all actives have a fitted effect of over 35% in size. Summed up: as §1
Assay [8] in a line: A CellTox Green Cytotoxicity Assay to monitor cytotoxicity in HepG2 cells - 32 hour (AID 1224883). Note: nearly all actives have a fitted effect of over 50% in size. Note: potency is the fitted concentration of half-maximal effect. The procedure, abridged: as §1
Assay [9] can be described thus: A CellTox Green Cytotoxicity Assay to monitor cytotoxicity in HEK293 cells - 8 hour (AID 1224884). Note: nearly all actives have a fitted effect of over 35% in size. The procedure, abridged: as §3
Assay [10] in a line: qHTS RealTime-Glo MT Cell Viability Assay in HepG2 cells - 16 hour (AID 1224885). Note: nearly all actives have a fitted effect of over 50% in size. The procedure, abridged:
as §2

Values joined by “and” are separate entries in the source; they are usually repeats but may differ in a detail not shown here. Identical values can stand only once. Inconclusive results are not listed. Some structures have more than one record in an assay (separate samples or runs), and their calls can disagree. Active and inactive are the calls of the source. Calls come from the whole dose curve; as a rule, active = well fitted curve in the direction sought with a large enough effect in the repeat runs; inconclusive = weak or mixed curves; inactive = no such curve, though single readings can be large; an effect the other way counts as inactive or inconclusive.

As for `OCCOCCOCCO`, the Potency entry in assay [1], in [3], in assay [4], in assay [5], in [6] and in [8] was “inactive” each time. For the same compound, the result in assay [2], in assay [7], in assay [9] and in [10] was inactive.

For the compound `CCCSc1ccc2nc(NC(=O)OC)[nH]c2c1`, the Potency entry in [1], in [5] and in assay [6] was “inactive” throughout. The compound was called inactive in assay [2], in assay [7], in assay [9] and in [10]. In addition, the Potency entry was “inactive and 1.9 µM (active)” in assay [3]; 1.34 µM (active) in assay [4]; “inactive and 1.51 µM (active)” in assay [8].

On to `NNc1nncc2ccccc12`, for which the Potency result in assay [1], in assay [3], in assay [4], in assay [5], in assay [6] and in [8] was “inactive” in each case. The compound was classed as inactive in assay [2], in assay [7], in assay [9] and in assay [10].

On to `CC1CCC2CC1C2(C)C` (configuration not stated), for which the Potency entry in assay [1], in [3], in assay [4], in assay [5], in [6] and in [8] was “inactive” in each case. For the same compound, the outcome in assay [2], in assay [7], in assay [9] and in assay [10] was inactive.

As for `CCCC(C)=O`, the Potency result in assay [1], in [3], in assay [4], in assay [5], in assay [6] and in assay [8] was “inactive” in each case. For the same compound, the result in assay [2], in assay [7], in assay [9] and in assay [10] was inactive.

In the case of `O=C(Oc1ccccc1)c1ccccc1`, the Potency result in assay [1], in assay [3], in assay [4], in [5], in assay [6] and in assay [8] was “inactive” throughout. The compound was called inactive in assay [2], in [7], in assay [9] and in [10].

In the case of `OCC(CO)(CBr)CBr`, the Potency entry in [1], in assay [3], in [4], in [5], in assay [6] and in [8] was “inactive” each time. Moreover, the compound was classed as inactive in assay [2], in [7], in assay [9] and in assay [10].

For the compound `CCCCOC(=O)COc1ccc(Cl)cc1Cl`, the Potency result in assay [1], in assay [3], in assay [4], in assay [5], in [6] and in [8] was “inactive” throughout. For the same compound, the compound was classed as inactive in [2], in assay [7], in assay [9] and in assay [10].

Consider `O=C(CC(C(=O)OC1CCCCC1)S(=O)(=O)O)OC1CCCCC1` (configuration not stated), for which the Potency result in [1], in assay [3], in [4], in assay [5], in [6] and in assay [8] was “inactive” throughout. In addition, the compound was classed as inactive in [2], in assay [7], in [9] and in assay [10].

As for `Fc1ccc(Br)cc1`, the Potency entry in assay [1], in [3], in assay [4], in assay [5], in assay [6] and in assay [8] was “inactive” each time. In addition, the call in assay [2], in [7], in [9] and in [10] was inactive.

On to `CC(=O)CC(=O)Nc1ccccc1`, for which the Potency result in assay [1], in assay [3], in [4], in assay [5], in [6] and in assay [8] was “inactive” each time. The outcome in assay [2], in assay [7], in assay [9] and in [10] was inactive.

Regarding `COc1cc(Cc2cnc(N)nc2N)cc(OC)c1OC`, the Potency result in assay [1], in assay [3], in assay [4], in assay [5], in assay [6] and in [8] was “inactive” throughout. For the same compound, the outcome in assay [2], in assay [7], in assay [9] and in [10] was inactive.

`COc1ccc(Cl)cc1C(=O)NCCc1ccc(S(=O)(=O)NC(=O)NC2CCCCC2)cc1`: the Potency entry in [1], in assay [3], in assay [4], in assay [6] and in assay [8] was “inactive” each time. Moreover, the call in [2], in assay [7], in [9] and in [10] was inactive.

Regarding `CC(C)(N)CO`, the Potency result in assay [1], in [3], in [4], in assay [5], in assay [6] and in [8] was “inactive” throughout. Further, the call in [2], in assay [7], in assay [9] and in assay [10] was inactive.

`C[C@H]1C[C@@H]2[C@H]([C@@H](O)C[C@@]3(C)[C@H]2CC[C@]3(O)C(=O)CO)[C@@]2(C)C=CC(=O)C=C12`: the Potency result in [1], in [3], in assay [4], in assay [6] and in assay [8] was “inactive” each time. Besides, the result in assay [2], in assay [7], in assay [9] and in assay [10] was inactive. Further, in [5], the Potency was 7.76 µM (active) and 8.49 µM (active).

Regarding `CCCCCC/C(C=O)=C\c1ccccc1`, the Potency entry in [1], in [3], in assay [4], in [5], in assay [6] and in assay [8] was “inactive” in each case. Also, the call in [2], in assay [7], in assay [9] and in [10] was inactive.

As for `O=C(O)c1cc(=O)c2c(OCC(O)COc3cccc4oc(C(=O)O)cc(=O)c34)cccc2o1`, the Potency result in [1], in assay [3], in assay [4], in [5], in assay [6] and in [8] was “inactive” each time. The outcome in [2], in [7], in [9] and in assay [10] was inactive.

Regarding `Cc1ccc(N(C)C)cc1`, the Potency entry in assay [1], in assay [3], in [4], in assay [5], in assay [6] and in assay [8] was “inactive” throughout. The call in assay [2], in [7], in assay [9] and in assay [10] was inactive.

Consider `C/C=C1/CC2C=CC1C2` (configuration not stated), for which the Potency result in assay [1], in [3], in assay [5], in [6] and in [8] was “inactive” each time. Also, the compound was called inactive in [2], in assay [7] and in assay [9].

For `N[C@@H](Cc1cc(I)c(Oc2cc(I)c(O)c(I)c2)c(I)c1)C(=O)O`, the Potency entry in [1], in [3], in [4], in [5], in assay [6] and in [8] was “inactive” each time. For the same compound, the outcome in assay [2], in assay [7], in [9] and in assay [10] was inactive.

For `CCCCCCCCCCCCCCCO`, the Potency entry in [1], in [3], in assay [4], in assay [5], in assay [6] and in [8] was “inactive” in each case. Moreover, the compound was called inactive in assay [2], in assay [7], in assay [9] and in [10].

`O=C(O)CC(C(=O)O)C(CC(=O)O)C(=O)O` (configuration not stated): the Potency result in assay [1], in assay [3], in assay [4], in assay [5], in [6] and in assay [8] was “inactive” each time. In addition, the call in assay [2], in assay [7], in assay [9] and in [10] was inactive.

As to `O=c1[nH]nnc2ccccc12`, the Potency result in assay [1], in assay [3], in [4], in assay [5], in assay [6] and in [8] was “inactive” throughout. In addition, the call in assay [2], in [7], in assay [9] and in assay [10] was inactive.
